Measured values reported in the supplement of paper PMC10981050.
Where “and” joins values, the source holds several entries; their conditions need not be identical. Equal values may be shown once. Where a name gives a salt, the structure may show the parent alone.

Experiments:
Test in all cases: cell viability relative to vehicle control; higher = less cytotoxic
Conditions in all cases: 10 µM
K562 = test system: K562
How it was run: (§1)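 Mutant clones made by CRISPR editing and their isogenic wild-type counterparts, from four leukaemia lines, were exposed to a single 10 µM dose of each library compound for 48 h. The supernatant was then removed and CellTiter-Glo luminescence was read. Viability was reported as percent of the on-plate vehicle control.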

MARIMO = test system: MARIMO
How it was run: as §1

MOLM14 = test system: MOLM14
How it was run: as §1

OCI-AML2 = test system: OCI-AML2
How it was run: as §1

Row | SMILES | cell viability (K562; SRSF2 genotype: SRSF2 P95H/wt) | cell viability (K562; SRSF2 genotype: SRSF2 wt/wt) | cell viability (MARIMO; SRSF2 genotype: SRSF2 P95H/wt) | cell viability (MARIMO; SRSF2 genotype: SRSF2 wt/wt) | cell viability (MOLM14; SRSF2 genotype: SRSF2 P95H/wt) | cell viability (MOLM14; SRSF2 genotype: SRSF2 wt/wt) | cell viability (OCI-AML2; SRSF2 genotype: P95H/wt) | cell viability (OCI-AML2; SRSF2 genotype: wt/wt)
1 | O=C1/C(=C/c2cccs2)CC/C1=C\c1cccs1 | 99.2% and 106% | 110% | 96.2% | 104% | 105% | 99.2% | 109% | 86%
2 | CN(C(=O)CNC(=O)/C=C/c1cccc(Cl)c1)C1CCS(=O)(=O)CC1 | 35.4% and 33% | 28.4% | 103% | 104% | 105% | 86% | 101% | 104%
3 | COC(=O)C1=CC[C@@]23CC[C@@H]([C@@](C)(/C=C/C=C(\C)C(=O)O)OC2=O)[C@@]3(OC(C)=O)CC1 [Pseudolaric Acid B] | 18.7% and 39.2% | 33.1% | 6.72% | 9.79% | 15.9% | 3.39% | 8.39% | 11.6%
4 | OB1OCc2cc(F)ccc21 [Tavaborole (AN-2690)] | 88.2% and 85.6% | 84.3% | 85.4% | 87.8% | 82.8% | 85.1% | 87.8% | 82.8%
5 | CC(C)c1c(-c2ccccc2)nc2c(C#N)c[nH]n2c1=O | 105% and 99.3% | 108% | 103% | 93.5% | 97.8% | 98.8% | 103% | 101%
6 | O=C(O)CCCc1c[nH]c2ccccc12 [3-Indolebutyric acid (IBA)] | 108% and 96.9% | 96.9% | 100% | 107% | 93.2% | 101% | 97.2% | 106%
7 | N=C(NOCC(O)CN1CCCCC1)c1cccnc1 (stereo not drawn) | 106% and 96.6% | 106% | 104% | 99.2% | 108% | 101% | 97.6% | 104%
8 | Cn1c(=O)cc(N2CCC[C@@H](N)C2)n(Cc2cc(F)ccc2C#N)c1=O [Trelagliptin] | 100% and 93.3% | 92.1% | 96.8% | 101% | 98.3% | 99.2% | 100% | 102%
9 | CC(C)(C)NCC(O)c1ccc(O)c(CO)c1 (stereo not drawn) [Salbutamol] | 104% and 102% | 110% | 108% | 107% | 99.4% | 106% | 101% | 97.1%
10 | CC(C)(C)C(=O)Nc1ccc2c(c1)C(=O)C(=O)c1ccccc1-2 [SF1670 (PTEN inhibitor)] | 84.3% and 70.9% | 56.8% | 2.56% | 70.5% | 88.4% | 39.2% | 65.8% | 76.2%
11 | CN1CCN2c3ncccc3Cc3ccccc3C2C1 (stereo not drawn) [Mirtazapine (Remeron, Avanza)] | 101% and 92.3% | 88.7% | 93.2% | 96.8% | 92.3% | 97.4% | 95.9% | 96.5%
12 | CC(=O)[C@H]1CC[C@H]2[C@@H]3CC=C4C[C@@H](O)CC[C@]4(C)[C@H]3CC[C@]12C [Pregnenolone] | 103% and 108% | 107% | 103% | 105% | 101% | 105% | 100% | 107%
13 | COc1ccc(-c2cc(=O)c3c(O)cc(O[C@@H]4O[C@H](CO[C@@H]5O[C@@H](C)[C@H](O)[C@@H](O)[C@H]5O)[C@@H](O)[C@H](O)[C@H]4O)cc3o2)cc1O [Diosmin] | 90.8% and 97.8% | 89.9% | 94.8% | 101% | 97.6% | 92.4% | 90.4% | 92.4%
14 | C=CCn1c(=O)c2cnc(Nc3ccc(N4CCN(C)CC4)cc3)nc2n1-c1cccc(C(C)(C)O)n1 | 8.01% and 13.9% | 10.5% | 11.7% | 6.8% | 11.6% | 4.1% | 9.17% | 8.01%
15 | CCOc1ccccc1OCCN[C@H](C)Cc1ccc(OC)c(S(N)(=O)=O)c1 [Tamsulosin] | 100% and 96% | 90.7% | 85.2% | 103% | 97.5% | 98% | 87.4% | 105%
16 | CCCCCCCCCCCCCCCC(=O)O[C@@H]1[C@@H](O)[C@@H](O)[C@@H]([C@H](NC(=O)[C@@H]2C[C@@H](CCC)CN2C)[C@H](C)Cl)O[C@@H]1SC [Clindamycin palmitate HCl] | 90.7% and 98.9% | 94.8% | 103% | 108% | 101% | 105% | 93.6% | 101%
17 | O=C1C(c2[nH]c3ccccc3c2O)=Nc2ccccc21 [Indigo] | 105% and 106% | 94.6% | 100% | 108% | 93% | 99.8% | 90% | 106%
18 | CCCNC(=O)Nc1ccc(Oc2ncnc3cc(OC)c(OC)cc23)cc1Cl | 99.4% and 106% | 99.8% | 108% | 113% | 92% | 105% | 99.5% | 101%
19 | O=C(O)CC(C(=O)O)n1c(O)c(C2=c3cc(Br)ccc3=NC2=O)sc1=S (stereo not drawn) | 96.1% and 99.4% | 99.6% | 97.7% | 100% | 81.8% | 89.4% | 113% | 103%
20 | CNC(=O)c1cccc(-c2ccc3c(N4CCOC[C@@H]4C)nc(N4CCOC[C@@H]4C)nc3n2)c1 [Vistusertib (AZD2014)] | 44.8% and 43.3% | 38.4% | 60.8% | 48.5% | 35.1% | 28.9% | 29.2% | 28.8%
21 | CC(C)=CCCC(C)(O)C1CCC2(C)C1C(O)CC1C3(C)CCC(OC4OC(CO)C(O)C(O)C4OC4OC(CO)C(O)C(O)C4O)C(C)(C)C3CCC12C [(20R)Ginsenoside Rg3] | 105% and 103% | 99.1% | 107% | 122% | 108% | 109% | 105% | 128%

Row | SMILES | cell viability (K562; SRSF2 genotype: SRSF2 P95H/wt) | cell viability (K562; SRSF2 genotype: SRSF2 wt/wt) | cell viability (MARIMO; SRSF2 genotype: SRSF2 P95H/wt) | cell viability (MARIMO; SRSF2 genotype: SRSF2 wt/wt) | cell viability (MOLM14; SRSF2 genotype: SRSF2 P95H/wt) | cell viability (MOLM14; SRSF2 genotype: SRSF2 wt/wt) | cell viability (OCI-AML2; SRSF2 genotype: P95H/wt) | cell viability (OCI-AML2; SRSF2 genotype: wt/wt)
22 | Cc1cc(O)c2c(c1)C(=O)c1cc(O)cc(O)c1C2=O [Emodin] | 85.5% and 86.8% | 90.4% | 90.9% | 100% | 109% | 107% | 89.1% | 83.7%
23 | COc1cc(OC)c(C(=O)CCCN2CCCC2)c(OC)c1 [Buflomedil HCl] | 93.2% and 114% | 108% | 100% | 102% | 112% | 106% | 113% | 101%
24 | CC(C)n1nc(-c2ccc(NC(=O)Nc3cc(C(F)(F)F)ccc3F)cc2)c2c(N)ncnc21 | 26.5% and 30.8% | 19% | 8.66% | 4.51% | 1.98% | 0.7% | 2.08% | 8.47%
25 | COc1ccc(CC(=O)Nc2nc3c(s2)CCc2ccccc2-3)cc1OC | 70.4% and 68.1% | 68.3% | 45.1% | 26.8% | 65.1% | 76.5% | 27.9% | 34.9%
26 | COc1cc2oc(=O)ccc2cc1O [Isoscopoletin] | 95.2% and 95.4% | 96.4% | 95.6% | 94.7% | 104% | 97.2% | 97.1% | 93.8%
27 | C[C@H]1[C@H](C)CC[C@]2(C(=O)O)CC[C@]3(C)C(=CC[C@@H]4[C@@]5(C)C[C@@H](O)[C@H](O)C(C)(C)[C@@H]5CC[C@]43C)[C@H]12 [Corosolic acid] | 94.6% and 95.3% | 93.5% | 94.7% | 107% | 97.3% | 96.1% | 103% | 99.7%
28 | COc1cc2c(cc1OC)[C@@H]1Cc3ccc(OC)c(OC)c3CN1CC2 [Tetrahydropalmatine hydrochloride] | 89.6% and 96.5% | 95.6% | 91.4% | 93.7% | 93.4% | 101% | 103% | 83.9%
29 | CC(=O)OC1C[C@H](C)CCC1C(C)C (stereo partly drawn) [(1R)-(-)-Menthyl acetate] | 98% and 101% | 101% | 92.4% | 97.6% | 98.5% | 106% | 104% | 114%
30 | COc1ccnc(C[S+]([O-])c2nc3cc(OC(F)F)ccc3[nH]2)c1OC (stereo not drawn) [Pantoprazole sodium] | 98.7% and 96.7% | 95.9% | 97% | 101% | 96.5% | 97.3% | 95.7% | 104%
31 | CCOC(=O)c1ccc(O)c(OC)c1 [Ethyl Vanillate] | 97.5% and 92.9% | 100% | 105% | 108% | 94.1% | 104% | 103% | 91.1%
32 | C[C@@H]1O[C@@H](O[C@H]2[C@H](O[C@H]3CC[C@@]4(C)[C@@H](CC[C@]5(C)[C@@H]4CC=C4[C@@H]6CC(C)(C)CC[C@]6(C(=O)O)CC[C@]45C)[C@]3(C)CO)OC[C@H](O[C@@H]3O[C@H](CO)[C@@H](O)[C@H](O)[C@H]3O)[C@@H]2O)[C@H](O)[C@H](O)[C@H]1O [Pulsatilla saponin D] | 0.56% and 0.59% | 0.55% | 0.46% | 0.67% | 0.5% | 0.59% | 0.5% | 0.54%
33 | COc1cc(/C=C/C(=O)O[C@H]2[C@H](O)[C@@H](CO)O[C@@]2(CO)O[C@H]2O[C@H](CO)[C@@H](O)[C@H](O)[C@H]2O)ccc1O [Sibiricose A5] | 113% and 112% | 115% | 108% | 99.2% | 110% | 112% | 107% | 95.7%
34 | COc1cccc(C=NCCN=Cc2cccc(OC)c2[O-])c1[O-].[Cl-].[Mn+3] | 100% and 97% | 97.3% | 92% | 104% | 92.2% | 104% | 89.2% | 101%
35 | Cc1nc(C#Cc2ccnc(Cl)c2)c(C)n1-c1ccc(OC(F)(F)F)cc1 | 75.6% and 89.6% | 75.7% | 82.7% | 88.9% | 78.8% | 80.2% | 55.7% | 68.7%
36 | S=C(N/N=C1/CCCc2cccnc21)N1CCN(c2ccccn2)CC1 | 16.2% and 6.78% | 26.6% | 28% | 25.2% | 22.1% | 13.9% | 22.8% | 30.5%
37 | N=C(N)c1ccc(OCCCCCOc2ccc(C(=N)N)cc2)cc1 [Pentamidine isethionate] | 53.9% and 50% | 55.9% | 63.3% | 62.8% | 72% | 70.5% | 65.5% | 57.8%
38 | CC(=O)O[C@]1(C(C)=O)CC[C@H]2[C@@H]3C[C@H](C)C4=CC(=O)CC[C@]4(C)[C@H]3CC[C@@]21C [Medroxyprogesterone acetate] | 82.5% and 92.8% | 94.7% | 104% | 73% | 112% | 102% | 98.5% | 87.5%
39 | CC(C)Cc1ccc(C(C)C(=O)O)cc1 (stereo not drawn) [Ibuprofen (Advil)] | 99.3% and 98.5% | 92.9% | 95.1% | 100% | 100% | 101% | 87.7% | 101%
40 | CN1C(=O)c2sccc2N(C)c2nc(Nc3ccc(S(N)(=O)=O)cc3)ncc21 | 14% and 30.1% | 63.4% | 22.4% | 25.9% | 5.5% | 3.55% | 8.63% | 10.6%
41 | CC[C@@H]1/C=C(\C)C[C@H](C)C[C@H](OC)[C@H]2O[C@@](O)(C(=O)C(=O)N3CCCC[C@H]3C(=O)O[C@H](/C(C)=C/[C@@H]3CC[C@H](Cl)[C@H](OC)C3)[C@H](C)[C@@H](O)CC1=O)[C@H](C)C[C@@H]2OC [Pimecrolimus] | 66% and 70.4% | 64.5% | 80.5% | 70.7% | 65.7% | 67.3% | 58.1% | 57.8%
